Laboratory results as given in PubChem BioAssay (NCI).
Compounds without any hit were thinned out: in the full panel of roughly 83,000, 20% have a hit.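 Growth was measured after 48 h exposure to one concentration of compound in 96-well plates. Values under 10 count as active.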 A number with no mark means an inactive call. The source made the active and inactive calls.

What was measured:
Test in all cases: NCI-60 one-dose screen, 48 h (100 = growth as untreated, 0 = no growth, -100 = all killed)
Details in all cases: 10 µM unless noted
NCI-H23 lung = system: NCI-H23 lung
NCI-H226 lung = system: NCI-H226 lung
NCI-H322M lung = system: NCI-H322M lung
HOP-62 NSCLC = system: HOP-62 NSCLC
NCI-H460 lung = system: NCI-H460 lung
HOP-92 NSCLC = system: HOP-92 NSCLC
NCI-H522 lung = system: NCI-H522 lung
A549/ATCC NSCLC = system: A549/ATCC NSCLC
786-0 renal = system: 786-0 renal
COLO 205 colon = system: COLO 205 colon
DU-145 prostate = system: DU-145 prostate
K-562 leukemia = system: K-562 leukemia
MALME-3M melanoma = system: MALME-3M melanoma
MDA-MB-231 breast = system: MDA-MB-231 breast
RXF 393 renal = system: RXF 393 renal
SF-268 CNS = system: SF-268 CNS
SF-295 CNS = system: SF-295 CNS
SF-539 CNS = system: SF-539 CNS
UACC-257 melanoma = system: UACC-257 melanoma
M14 melanoma = system: M14 melanoma

Structure (SMILES)	growth (NCI-H23 lung)	growth (NCI-H226 lung)	growth (NCI-H322M lung) [%]	growth (HOP-62 NSCLC)	growth (NCI-H460 lung)	growth (HOP-92 NSCLC)	growth (NCI-H522 lung)	growth (A549/ATCC NSCLC)	growth (786-0 renal)	growth (COLO 205 colon)	growth (DU-145 prostate)	growth (K-562 leukemia)	growth (MALME-3M melanoma)	growth (MDA-MB-231 breast)	growth (RXF 393 renal)	growth (SF-268 CNS) [%]	growth (SF-295 CNS)	growth (SF-539 CNS)	growth (UACC-257 melanoma)	growth (M14 melanoma)
COc1ccc(/C=C2\Oc3cc(OCCN4CCC(Cc5ccccc5)CC4)ccc3C2=O)cc1OC	68.6%	69.6%	96.2	78.6%	66.5%	47.7%	78.2%	86.7%	78.4%	19.1%	82.5%	7.36% (active)	52.7%	53.5%	48%	79.8	82.6%	83%	73.3%	30.2%
Cc1c(C(=O)NCCN2CCOCC2)cn2ncnc(Oc3ccc(NC(=O)Nc4ccc(Cl)c(C(F)(F)F)c4)cc3)c12	13.9%	34.2%	73.8	20.5%	3.24% (active)	7.32% (active)	5.61% (active)	13.4%	12.3%	-25.4% (active)	42.3%	4.96% (active)	-4.42% (active)	7.21% (active)	-26.8% (active)	29	-29.3% (active)	-2.93% (active)	24.3%	3.71% (active)
CCOC(=O)C1=C(N)Oc2c(sc3c(C)cccc23)C1c1ccc(F)cc1 (stereo not given)	20.1%	9.65% (active)	51.5	36.2%	4.3% (active)	91.7%	11.8%	20.1%	33.4%	-1.13% (active)	12.1%	4.54% (active)	52.7%	27.8%	-7.13% (active)	38.2	0.881% (active)	-1.53% (active)	59.2%	10.6%
COc1ccc(NC2=C(Br)C(=O)C(C)=C(C)C2=O)cc1	79.7%	75.5%	89.9	84.2%	99.9%	-73.6% (active)	87.6%	99.5%	103%	115%	106%	-2.92% (active)	94.4%	-55.4% (active)	102%	98	98.9%	90.6%	72.8%	97%
CNC(=O)c1[nH]cc(-c2ccccc2)c1-c1cc(OC)c2c(c1OC)OCO2	104%	94.6%	103	94.5%	108%	96.7%	87.9%	96.7%	94.8%	102%	106%	98.7%	105%	96.2%	94.1%	93.6	106%	102%	101%	98.3%
COc1ccc(CNC(=O)[C@H](O)[C@@H](N)Cc2ccccc2)cc1	99.9%	98.8%	105	119%	106%	72.8%	95.6%	108%	97.9%	114%	113%	98.4%	108%	100%	107%	92.7	97.9%	97.2%	108%	105%
CCCCCCn1c(-c2ccc(C(=O)O/N=C(\N)c3ccc4ccccc4c3)cc2)nc(-c2ccccc2)c1-c1ccccc1	44.3%	80.3%	83.6	81.7%	58.5%	16%	47.9%	-33.5% (active)	4.48% (active)	77.2%	53.9%	-8.77% (active)	71.5%	64.4%	35.1%	51.3	70.1%	48.8%	82.2%	72.7%
Cc1cccc2c3c(sc12)C(c1ccc(Cl)cc1)C(C#N)=C(N)O3 (stereo not given)	21.4%	26.4%	49.1	38.7%	9.2% (active)	89.7%	13.7%	30.1%	29%	-21.2% (active)	17.6%	5.28% (active)	61.9%	26.1%	-7.02% (active)	44.8	1.66% (active)	-14.5% (active)	69.5%	9.67% (active)
CCc1cccc2c3c(sc12)C(c1ccc(F)cc1)C(C#N)=C(N)O3 (stereo not given)	33.6%	29.1%	57.7	48.7%	12.9%	78.9%	26.8%	31.9%	30%	5.48% (active)	24.5%	12.4%	75.9%	21.1%	1.43% (active)	54.5	8.12% (active)	2.76% (active)	74.2%	19.2%
COc1ccc2c(c1)/C(=C/c1sc(=S)n(Cc3ccco3)c1O)C=N2	51%	71.4%	89	39.6%	9.07% (active)	77.5%	32.5%	57.9%	46.2%	25.4%	33.5%	15.8%	49.1%	56.5%	48.7%	52.8	27.8%	11.2%	61.3%	11.8%
CCCCCCNC(=O)Oc1ccc(/C(=C(\C)c2ccc(Cl)cc2)c2ccc(OCCN(CC)CC)cc2)cc1	67.1%	101%	85.7	77.8%	26.4%	58.3%	86.4%	58.4%	41.2%	4.94% (active)	73.5%	2.67% (active)	49.3%	65%	49.7%	62	84.9%	72.3%	6.29% (active)	-4.87% (active)
Cc1ccc2c(n1)C(=O)C(Cl)=C(Nc1ccccc1C(C)C)C2=O	49.8%	59.1%	62.7	90.8%	82.4%	106%	39.3%	94.7%	91.2%	116%	63.2%	12%	42.5%	30.3%	83.6%	86.4	101%	65.9%	24.9%	63%
COc1ccc(C2=Nn3c(nnc3-c3cc(Cl)cc(Cl)c3Cl)SC2)cc1	3.14% (active)	64.8%	36.4	-2.41% (active)	-18.9% (active)	22.3%	-17.8% (active)	21.9%	6.36% (active)	-34.4% (active)	6.93% (active)	2.96% (active)	37.2%	10.3%	14.4%	22.6	0.025% (active)	-8.32% (active)	37%	-45.3% (active)
O=C1CSC(c2c(Cl)cccc2Cl)N1c1nc(Cl)cc(=O)[nH]1 (stereo not given)	104%	99.8%	177	95.8%	101%	65%	75.8%	103%	90.7%	111%	123%	93.2%	216%	108%	113%	106	91.3%	102%	99.6%	106%
